Results reported in the supplement of paper PMC13380429.

Test system: Vero E6 infected with SARS-CoV-2
Assay: inhibition of SARS-CoV-2 cytopathic effect; higher = more antiviral protection, active = above 15
Conditions: 48 h

Measured: inhibition of SARS-CoV-2 cytopathic effect

C[C@]12CC[C@@H]3c4ccc(O)cc4C[C@@H](CCCCCCCCC[S+]([O-])CCCC(F)(F)C(F)(F)F)[C@H]3[C@@H]1CC[C@@H]2O (stereo not given in full) [fulvestrant]
inactive: 1 nM -1.55% | 8.33 nM -1.22% | 100 nM 0.63% | 833.33 nM -0.23% | 10000 nM -0.95%

Cc1cc(NS(=O)(=O)c2ccc(N)cc2)no1 [sulfamethoxazole]
inactive: 1 nM 2.98% | 8.33 nM 0.81% | 100 nM 0.9% | 833.33 nM 0.68% | 10000 nM 0.81%

C[N+]1(C)[C@@H]2CC[C@H]1C[C@@H](OC(=O)C(CO)c1ccccc1)C2 (stereo not given in full) [methylatropine-nitrate]
inactive: 1 nM 1.74% | 8.33 nM 2.06% | 100 nM 2.14% | 833.33 nM 4.12% | 10000 nM 3.88%

Nc1ccc(S(=O)(=O)Nc2ccc(Cl)nn2)cc1 [sulfachlorpyridazine]
inactive: 1 nM 0.57% | 8.33 nM -0.21% | 100 nM 1.77% | 833.33 nM -1.32% | 10000 nM 0.69%

Nc1nc(N)nc(NC2CC2)n1 [cyromazine]
inactive: 1 nM -2.63% | 8.33 nM -0.52% | 100 nM 2.15% | 833.33 nM 2.37% | 10000 nM 0.6%

O=C(O)CCCCC(CCSCc1ccccc1)SCc1ccccc1 (stereo not given)
inactive: 1 nM 1.25% | 8.33 nM 1.84% | 100 nM 3.04% | 833.33 nM 0.34% | 10000 nM -0.88%

CN1[C@@H]2CC[C@H]1C[C@@H](OC(=O)c1cc(Cl)cc(Cl)c1)C2 [bemesetron]
inactive: 1 nM -0.2% | 8.33 nM 0.56% | 100 nM 0.85% | 833.33 nM 0.1% | 10000 nM 2.26%

NC[C@@H]1CC[C@@H](N)[C@@H](O[C@H]2[C@H](O)[C@@H](O[C@H]3O[C@H](CO)[C@@H](O)[C@H](N)[C@H]3O)[C@H](N)C[C@@H]2N)O1 [dibekacin]
inactive: 1 nM 5.18% | 8.33 nM -1.26% | 100 nM 1.67% | 833.33 nM 2% | 10000 nM 1.51%

O=C1NC(=O)/C(=C/c2cccc(C(F)(F)F)c2)S1
inactive: 1 nM 0.25% | 8.33 nM 2.25% | 100 nM 1.98% | 833.33 nM -0.59% | 10000 nM -1.22%

COc1ccc(-c2ccc3ncc4c(c3c2)n(-c2ccc(N3CCNCC3)c(C(F)(F)F)c2)c(=O)n4C)cn1
inactive: 1 nM 0.99% | 8.33 nM 2.5% | 100 nM -0.69% | 833.33 nM -8.37% | 10000 nM -23.9%

CCN(CC)c1ccc(/C=N/NC(=O)c2ccc(O)cc2)cc1
inactive: 1 nM -0.79% | 8.33 nM 2.18% | 100 nM 0.82% | 833.33 nM -0.79% | 10000 nM 0.11%

CCC(=O)O[C@]1(C(=O)CO)CC[C@H]2[C@@H]3CCC4=CC(=O)CC[C@]4(C)[C@H]3CC[C@@]21C
inactive: 1 nM 0.99% | 8.33 nM 0.06% | 100 nM -0.33% | 833.33 nM 1.21% | 10000 nM 2.45%

CC(C)(C(=O)O)c1ccc(C(O)CCCN2CCC(C(O)(c3ccccc3)c3ccccc3)CC2)cc1 (stereo not given) [fexofenadine]
inactive: 1 nM 0.81% | 8.33 nM -0.73% | 100 nM -0.49% | 833.33 nM 1.17% | 10000 nM 2.18%

CCOC(=O)c1c(/C(C#N)=C\N)c2ccc(Cl)c(Cl)c2n1C
inactive: 1 nM -0.1% | 8.33 nM 0.69% | 100 nM 0.36% | 833.33 nM 0.1% | 10000 nM -2.18%

NS(=O)(=O)c1cc2c(cc1C(F)(F)F)NCNS2(=O)=O [hydroflumethiazide]
inactive: 1 nM 0.67% | 8.33 nM 2.12% | 100 nM 1.79% | 833.33 nM 0.37% | 10000 nM 0.46%

CN1CC[C@@]2(C)c3cc(O)ccc3N(C)[C@@H]12 [eseroline-(-)]
inactive: 1 nM 0.81% | 8.33 nM 0.96% | 100 nM 2.54% | 833.33 nM 3.07% | 10000 nM 6.49%

CCCCCCCCCC(=O)O[C@H]1CC[C@H]2[C@@H]3CCC4=CC(=O)CC[C@@H]4[C@H]3CC[C@]12C [Nandrolone decanoate]
inactive: 1 nM 0.16% | 8.33 nM 0.18% | 100 nM -0.72% | 833.33 nM 0.02% | 10000 nM -4.93%

CCCN(CCC)[C@H]1CCc2cccc(O)c2C1 [8-hydroxy-DPAT]
inactive: 1 nM -1.75% | 8.33 nM 1.08% | 100 nM 1.06% | 833.33 nM -0.13% | 10000 nM -3.59%

Nc1ccn(C[C@@H](CO)OCP(=O)(O)O)c(=O)n1 [cidofovir]
inactive: 1 nM -0.38% | 8.33 nM 0.11% | 100 nM -1.45% | 833.33 nM -1.91% | 10000 nM -2.8%

C[C@@]1(F)[C@H](O)[C@@H](CO)O[C@H]1n1ccc(N)nc1=O
inactive: 1 nM 0.11% | 8.33 nM -0.83% | 100 nM -0.8% | 833.33 nM 1.12% | 10000 nM 0.26%

Cn1cnc2c1c(=O)[nH]c(=O)n2C [theobromine]
inactive: 1 nM -1.8% | 8.33 nM 1.86% | 100 nM 1.32% | 833.33 nM 1.3% | 10000 nM -1.36%

O=C(O)COCCN1CCN(C(c2ccccc2)c2ccc(Cl)cc2)CC1 (stereo not given) [cetirizine]
inactive: 1 nM -1.03% | 8.33 nM 1.14% | 100 nM -0.08% | 833.33 nM 0.99% | 10000 nM -2.71%

CCCc1nn(C)c2c(=O)[nH]c(-c3cc(S(=O)(=O)N4CCN(C)CC4)ccc3OCC)nc12 [sildenafil]
inactive: 1 nM 2.67% | 8.33 nM 2.01% | 100 nM 0.47% | 833.33 nM 2.04% | 10000 nM -2.29%

CC(C)c1ccc2c(c1)CC[C@H]1[C@](C)(CN)CCC[C@]21C [lylamine]
inactive: 1 nM -2.24% | 8.33 nM 0.4% | 100 nM 0.03% | 833.33 nM -2.43% | 10000 nM -18.1%

CC(C)(C)CC(C)(C)c1cc(Cc2cc(C(C)(C)CC(C)(C)C)cc(-n3nc4ccccc4n3)c2O)c(O)c(-n2nc3ccccc3n2)c1 [bisoctrizole]
inactive: 1 nM 0.77% | 8.33 nM 2.98% | 100 nM 2.99% | 833.33 nM 1.93% | 10000 nM 3.96%
